Experimental data taken from PubChem BioAssay AID1159580 (chemical genetic matrix, 2015).
Several values for one entry are separate records, joined by “and”; a condition that tells them apart may be missing. Identical values can stand only once. The campaign covered roughly 5,500 compounds. About 2,000 (36%) were called active. Roughly 18% stayed inconclusive and do not appear here. No stated cut-off is given here; in the data, active means normalized growth mostly below about 0.91 (no sharp cut-off); inconclusive means no clear call, values can overlap the other calls; inactive means mostly above about 0.92. The list shows a part of the results.

Assay: chemical genetic growth profiling, strain panel (AID 1159580);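 further: tested at 20 µM; growth read once vehicle control cultures reached saturation at 30 °C; 1 = growth at the plate median or of vehicle wells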
Conditions: S. cerevisiae deletion strains, growth OD

Measured: normalized growth

O=C1c2cccc(O)c2C(=O)c2c(O)cccc21
0.74 (active) and 0.875 (inactive): locus YHR030C, strain SLT2, stronger effect = lower value
active: locus YAL013W, strain DEP1, stronger effect = lower value 0.799 | locus YAL021C, strain ccr4, stronger effect = lower value 0.837 | locus YAL026C, strain drs2, stronger effect = lower value 0.823 | locus YBR009C, strain hhf1, stronger effect = lower value 0.821 | locus YBR021W, strain FUR4, stronger effect = lower value 1.18 [resistant] | locus YBR023C, strain chs3, stronger effect = lower value 0.909 | locus YBR229C, strain ROT2, stronger effect = lower value 0.898 | locus YBR231C, strain swc5, stronger effect = lower value 0.733 | locus YBR279W, strain paf1, stronger effect = lower value 0.905 | locus YCL016C, strain dcc1, stronger effect = lower value 0.77 | locus YCL029C, strain bik1, stronger effect = lower value 0.808 | locus YDL005C, strain med2, stronger effect = lower value 0.167 | locus YDL035C, strain GPR1, stronger effect = lower value 0.703 | locus YDL074C, strain BRE1, stronger effect = lower value 0.658 | locus YDL101C, strain DUN1, stronger effect = lower value 0.616 | locus YDL185W, strain tfp1, stronger effect = lower value 0.789 | locus YDL192W, strain arf1, stronger effect = lower value 0.628 | locus YDR069C, strain doa4, stronger effect = lower value 0.768 | locus YDR101C, strain arx1, stronger effect = lower value 0.745 | locus YDR137W, strain rgp1, stronger effect = lower value 0.268 | locus YDR150W, strain NUM1, stronger effect = lower value 0.861 | locus YDR159W, strain sac3, stronger effect = lower value 0.705 | locus YDR162C, strain NBP2, stronger effect = lower value 0.344 | locus YDR195W, strain ref2 1.22 [resistant] | locus YDR318W, strain mcm21, stronger effect = lower value 0.772 | locus YDR334W, strain swr1, stronger effect = lower value 0.831 | locus YDR335W, strain msn5, stronger effect = lower value 0.85 | locus YDR388W, stronger effect = lower value 0.728 | locus YDR392W, strain spt3, stronger effect = lower value 0.64 | locus YDR502C, strain sam2, stronger effect = lower value 0.673 | locus YEL003W, strain gim4, stronger effect = lower value 0.834 | locus YEL061C, strain CIN8, stronger effect = lower value 0.747 | locus YER015W, strain faa2, stronger effect = lower value 0.911 | locus YER016W, strain bim1, stronger effect = lower value 0.864 | locus YER110C, stronger effect = lower value 0.885 | locus YER155C, strain BEM2 (second series), stronger effect = lower value 0.806 | locus YER155C, strain BEM2, stronger effect = lower value 0.835 | locus YER167W, strain BCK2, stronger effect = lower value 0.77 | locus YFR010W, strain ubp6, stronger effect = lower value 0.862 | locus YGL078C, strain dbp3, stronger effect = lower value 0.874 | locus YGL086W, strain mad1, stronger effect = lower value 0.781 | locus YGL167C, strain pmr1, stronger effect = lower value 0.612 | locus YGL240W, strain doc1, stronger effect = lower value 0.886 | locus YGL248W, strain PDE1, stronger effect = lower value 0.685 | locus YGL253W, strain hxk2, stronger effect = lower value 0.79 | locus YGR078C, strain PAC10, stronger effect = lower value 0.669 | locus YGR135W, strain pre9, stronger effect = lower value 0.698 | locus YGR252W, strain gcn5, stronger effect = lower value 0.625 | locus YHR013C, strain ard1, stronger effect = lower value 0.701 | locus YHR027C, strain rpn1, stronger effect = lower value 0.81 | locus YHR079C, strain IRE1 (second series), stronger effect = lower value 0.915 | locus YHR129C, strain ARP1, stronger effect = lower value 0.777 | locus YHR142W, strain chs7, stronger effect = lower value 0.857 | locus YHR200W, strain rpn10, stronger effect = lower value 0.732 | locus YIL066C, strain RNR3, stronger effect = lower value 0.59 | locus YIL125W, strain kgd1, stronger effect = lower value 0.872 | locus YIR030C, strain dcg1, stronger effect = lower value 0.896 | locus YJL095W, strain BCK1 (second series), stronger effect = lower value 0.878 | locus YJL095W, strain BCK1, stronger effect = lower value 0.379 and 0.881 | locus YJL115W, strain asf1, stronger effect = lower value 0.819 | locus YJL164C, strain tpk1, stronger effect = lower value 0.833 | locus YJL166W, strain qcr8, stronger effect = lower value 0.812 | locus YJL168C, strain set2, stronger effect = lower value 0.927 | locus YJL187C, strain SWE1 (second series), stronger effect = lower value 0.611 | locus YJL187C, strain SWE1, stronger effect = lower value 0.914
inactive: locus YAL030W, strain snc1, stronger effect = lower value 0.935 | locus YBL061C, strain skt5, stronger effect = lower value 0.929 | locus YBR171W, strain sec66, stronger effect = lower value 0.939 | locus YCL011C, strain gbp2, stronger effect = lower value 0.928 | locus YCL061C, strain MRC1, stronger effect = lower value 0.928 | locus YCL069W, strain vba3, stronger effect = lower value 0.951 | locus YCR088W, strain abp1, stronger effect = lower value 0.97 | locus YDL040C, strain nat1, stronger effect = lower value 0.952 | locus YDR001C, strain nth1, stronger effect = lower value 0.977 | locus YDR297W, strain sur2, stronger effect = lower value 0.949 | locus YEL037C, strain rad23, stronger effect = lower value 0.936 | locus YEL061C, strain CIN8 (second series), stronger effect = lower value 0.957 | locus YER111C, strain swi4, stronger effect = lower value 0.956 | locus YGL173C, strain kem1, stronger effect = lower value 0.947 | locus YGL227W, strain vid30, stronger effect = lower value 0.994 | locus YHR079C, strain IRE1, stronger effect = lower value 0.899 | locus YHR094C, strain hxt1, stronger effect = lower value 0.95 | locus YIL073C, strain SPO22, stronger effect = lower value 0.764 | locus YJL092W, strain hpr5, stronger effect = lower value 0.946 | locus YJL129C, strain trk1, stronger effect = lower value 1.02 | locus YJL134W, strain LCB3, stronger effect = lower value 0.951 | locus YJL154C, strain vps35, stronger effect = lower value 0.955
